Source: publication PMC6792352, “Limited Chemical Structural Diversity Found to Modulate Thyroid Hormone Receptor in the Tox21 Chemical Library” (Environmental Health Perspectives, 2019)
Where a name gives a salt, the structure may show the parent alone.

These compounds were tested on thyroid hormone receptor (endogenous TRα and TRβ). Settings: read-out: Average AC50 (uM) GH3-TRE-Antag, antagonist mode, 1 nM T3, no GH3 cytotoxicity hit.
Design: species or system GH3-TRE-Luc (rat pituitary); GH3-TRE-Luc luciferase reporter, antagonist mode against 1 nM T3, loss of signal, qHTS

Row | Structure (SMILES) | AC50
1 | CCN(C(=O)N(CC)c1ccccc1)c1ccccc1 [N,N'-Diethylcarbanilide] | 45.9 µM
2 | O=C(O)C(F)(F)C(F)(F)C(F)(F)C(F)(F)C(F)(F)C(F)(F)C(F)(F)C(F)(F)F [Perfluorononanoic acid] | 71.7 µM
3 | C=CC(C)(O)CC/C=C(\C)CCC=C(C)C (stereo not drawn) [trans-Nerolidol] | 9.85 µM
4 | CC/C=C\C/C=C\C/C=C\CCCCCCCC(=O)O [Linolenic acid] | > 50 µM
5 | Clc1ccc(Cn2c(CN3CCCC3)nc3ccccc32)cc1 [Clemizole hydrochloride] | 13.3 µM
6 | c1csc(SSc2cccs2)c1 [2-Thienyl disulfide] | 57.5 µM
7 | CCCCCc1ccc(C)cc1O [Amylmetacresol] | 23.6 µM
8 | CC#Cc1cc(C)nc(Nc2ccccc2)n1 [Mepanipyrim] | 64.8 µM
9 | COC(=O)c1cc(Oc2ccc(Cl)cc2Cl)ccc1[N+](=O)[O-] [Bifenox] | 74 µM
10 | O=C(O)C1(C(=O)Nc2ccc(Cl)cc2Cl)CC1 [Cyclanilide] | 64.4 µM
11 | CCOC(=O)NC(=S)Nc1ccccc1NC(=S)NC(=O)OCC [Thiophanate] | 47.1 µM
12 | C#C[C@]1(O)C=C[C@H]2[C@@H]3CCC4=CC(=O)CC[C@@H]4[C@H]3CC[C@@]21CC [Gestodene] | 15.5 µM
13 | CCC[C@@]1(CCc2ccccc2)CC(O)=C([C@H](CC)c2cccc(NS(=O)(=O)c3ccc(C(F)(F)F)cn3)c2)C(=O)O1 [Tipranavir] | 36.8 µM
14 | c1ccc2c(c1)Oc1ccccc1S2 [Phenoxathiin] | > 90 µM
15 | O=C(O)Cc1ccccc1Nc1c(Cl)cccc1Cl [Diclofenac sodium] | > 50 µM
16 | CC(C)(C)NC(=O)[C@H]1CC[C@H]2[C@@H]3CC[C@H]4NC(=O)C=C[C@]4(C)[C@H]3CC[C@]12C [Finasteride] | > 20 µM
17 | CC1(C)C(C=C(Cl)Cl)[C@@H]1C(=O)O[C@@H](C#N)c1ccc(F)c(Oc2ccccc2)c1 (stereo partly drawn) [Cyfluthrin] | 39.9 µM
18 | CCC(=O)NCC[C@@H]1CCc2ccc3c(c21)CCO3 [Ramelteon] | 39.2 µM
19 | CCCc1nc2c(C)cc(-c3nc4ccccc4n3C)cc2n1Cc1ccc(-c2ccccc2C(=O)O)cc1 [Telmisartan] | 31.6 µM
20 | C[C@]12CC[C@@H]3c4ccc(O)cc4CC[C@H]3[C@@H]1CC[C@@H]2O [17beta-Estradiol] | 31.7 µM
21 | CC(C)OC(=O)OCOP(=O)(CO[C@H](C)Cn1cnc2c(N)ncnc21)OCOC(=O)OC(C)C [Tenofovir disoproxil fumarate] | 24.9 µM
22 | COc1ccc(N=[N+]([O-])c2ccc(OC)cc2)cc1 [4-Azoxyanisole] | 30.2 µM
23 | CCCCCCCCCCCCSC#N [Lauryl thiocyanate] | 42.6 µM

Same assay, conditions: read-out: Average AC50 (uM) GH3-TRE-Antag, antagonist mode, 1 nM T3, no GH3 cytotoxicity hit, Average AC50 (uM) GH3-TRE-Antag, 24 h

Row | Structure (SMILES) | AC50
24 | CCCCCCn1cc[n+](C)c1 [1-Hexyl-3-methylimidazolium bromide] | 47.7 µM
25 | CCCCCCCCn1cc[n+](C)c1 [1-Methyl-3-octylimidazolium hexafluorophosphate] | 33 µM
26 | Nc1ccc2cc3ccc(N)cc3nc2c1 [Proflavin hemisulfate] | 4.93 µM
27 | CCCCCCCCCCCCOS(=O)(=O)O [Sodium dodecyl sulfate] | > 50 µM
